PubChem BioAssay (Tox21)
Results filed as inconclusive are left out. A call without a number means that no potency is given here. Active and inactive are the calls of the source. Calls follow the shape of the dose curve; as a rule, active = well fitted curve in the direction sought with a large enough effect in the repeat runs; inconclusive = weak or mixed curves; inactive = no such curve, though single readings can be large; an effect the other way counts as inactive or inconclusive.

Key:
[1] = target: Cytochrome P450 1A2 (Homo sapiens) (UniProt P05177); assay: Cytochrome P450 Family 1 Subfamily A Member 2 (CYP1A2) small molecule antagonists: luciferase reporter qHTS assay (AID 1671199); also: potency is read from the fitted curve at half-maximal effect; as to activity change, negative = inhibition: series mostly up to about 120 µM
In short: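 Quantitative high-throughput format using the P450-Glo CYP1A2 system. Reaction initiated by NADPH regeneration solution, 1 h at room temperature, then stopped with detection reagent; luminescence measured 20 min later.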

[2] = target: Voltage-gated inwardly rectifying potassium channel KCNH2 (Homo sapiens) (UniProt Q12809); assay: Human Ether-a-go-go-Related Gene (hERG) channel small molecule antagonists: fluorescence cell-based qHTS assay (AID 1671200);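 also: hERG-expressing U2OS cells given a thallium stimulus after FluxOR II dye loading; series mostly up to about 77 µM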
In short: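 Measured: Tl+ flux via fluorescence (480/540 nm) in hERG-expressing U2OS cells after 1 h dye loading at room temperature.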

[3] = target: Cytochrome P450 3A4 (Homo sapiens) (UniProt P08684); assay: Cytochrome P450 Family 3 Subfamily A Member 4 (CYP3A4) small molecule antagonists: luciferase reporter qHTS assay (AID 1671201); also: potency is read from the fitted curve at half-maximal effect; as to activity change, negative = inhibition: series mostly up to about 120 µM
In short: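 Setup: enzyme-substrate mix, compound pin transfer, 10 min RT. Reaction: NADPH regeneration solution, 1 h RT. Readout: detection reagent stops turnover, luminescence measured after 20 min, expressed in relative luminescence units.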
Also: nearly all actives have a fitted effect of over 50% in size.

Cytochrome P450 1A2 (Homo sapiens), sequence (P05177 whole entry, looked up): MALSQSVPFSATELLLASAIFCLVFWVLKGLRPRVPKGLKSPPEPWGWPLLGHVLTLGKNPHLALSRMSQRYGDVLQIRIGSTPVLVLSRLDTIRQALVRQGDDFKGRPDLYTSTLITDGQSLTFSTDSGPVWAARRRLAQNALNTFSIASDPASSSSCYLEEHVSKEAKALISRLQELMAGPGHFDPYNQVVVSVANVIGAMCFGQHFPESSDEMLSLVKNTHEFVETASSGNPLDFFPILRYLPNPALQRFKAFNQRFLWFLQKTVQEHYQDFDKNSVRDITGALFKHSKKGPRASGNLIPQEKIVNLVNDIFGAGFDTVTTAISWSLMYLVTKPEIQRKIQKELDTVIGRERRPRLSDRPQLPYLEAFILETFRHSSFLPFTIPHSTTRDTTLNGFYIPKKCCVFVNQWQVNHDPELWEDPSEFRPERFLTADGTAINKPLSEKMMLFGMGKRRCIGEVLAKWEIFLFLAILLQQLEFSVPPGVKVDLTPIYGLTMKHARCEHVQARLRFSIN
Cytochrome P450 3A4 (Homo sapiens), sequence (P08684 whole entry, looked up): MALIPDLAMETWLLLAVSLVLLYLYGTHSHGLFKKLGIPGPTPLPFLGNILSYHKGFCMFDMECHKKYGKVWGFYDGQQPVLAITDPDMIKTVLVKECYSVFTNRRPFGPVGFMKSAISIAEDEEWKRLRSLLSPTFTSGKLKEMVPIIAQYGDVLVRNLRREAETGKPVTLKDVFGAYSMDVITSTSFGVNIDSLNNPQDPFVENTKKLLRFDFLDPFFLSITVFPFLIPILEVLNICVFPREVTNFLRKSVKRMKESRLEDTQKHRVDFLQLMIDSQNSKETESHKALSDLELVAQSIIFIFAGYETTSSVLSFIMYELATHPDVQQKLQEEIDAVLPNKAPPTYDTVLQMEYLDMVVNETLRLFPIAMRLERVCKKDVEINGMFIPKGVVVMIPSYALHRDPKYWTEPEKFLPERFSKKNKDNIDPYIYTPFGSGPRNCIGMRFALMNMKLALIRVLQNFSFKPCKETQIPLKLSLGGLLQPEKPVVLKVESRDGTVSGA
Voltage-gated inwardly rectifying potassium channel KCNH2 (Homo sapiens), sequence (Q12809 whole entry, looked up): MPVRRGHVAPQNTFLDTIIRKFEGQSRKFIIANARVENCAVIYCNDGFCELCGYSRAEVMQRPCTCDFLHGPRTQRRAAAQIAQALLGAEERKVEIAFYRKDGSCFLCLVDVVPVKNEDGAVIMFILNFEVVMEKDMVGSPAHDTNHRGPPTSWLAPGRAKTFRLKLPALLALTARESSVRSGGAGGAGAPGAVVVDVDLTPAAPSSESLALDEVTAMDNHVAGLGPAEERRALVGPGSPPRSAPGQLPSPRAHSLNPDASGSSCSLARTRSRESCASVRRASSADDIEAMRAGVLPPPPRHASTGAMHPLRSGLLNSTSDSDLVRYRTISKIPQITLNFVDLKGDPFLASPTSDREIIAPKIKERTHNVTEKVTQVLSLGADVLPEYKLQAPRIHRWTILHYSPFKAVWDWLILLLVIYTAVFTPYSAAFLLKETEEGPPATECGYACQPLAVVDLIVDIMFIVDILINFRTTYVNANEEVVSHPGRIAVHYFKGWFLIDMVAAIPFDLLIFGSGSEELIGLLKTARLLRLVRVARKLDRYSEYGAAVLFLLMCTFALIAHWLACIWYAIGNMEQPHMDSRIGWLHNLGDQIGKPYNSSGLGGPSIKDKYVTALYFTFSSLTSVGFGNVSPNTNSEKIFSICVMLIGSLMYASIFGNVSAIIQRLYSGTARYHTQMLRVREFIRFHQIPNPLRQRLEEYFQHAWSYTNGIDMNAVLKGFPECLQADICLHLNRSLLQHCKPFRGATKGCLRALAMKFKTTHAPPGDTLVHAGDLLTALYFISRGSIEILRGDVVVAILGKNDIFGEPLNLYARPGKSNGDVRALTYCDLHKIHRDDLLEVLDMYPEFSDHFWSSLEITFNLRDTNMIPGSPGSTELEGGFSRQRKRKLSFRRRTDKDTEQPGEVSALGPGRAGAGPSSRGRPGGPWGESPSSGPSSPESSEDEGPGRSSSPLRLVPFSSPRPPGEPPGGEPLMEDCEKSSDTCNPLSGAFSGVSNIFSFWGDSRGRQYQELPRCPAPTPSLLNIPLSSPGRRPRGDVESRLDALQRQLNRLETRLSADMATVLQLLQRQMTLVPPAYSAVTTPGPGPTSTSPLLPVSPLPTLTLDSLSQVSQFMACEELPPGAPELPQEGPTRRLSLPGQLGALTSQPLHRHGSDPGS

| Compound | Potency [1] | Potency [2] | Potency [3] | activity change, negative = inhibition [2] | activity change, negative = inhibition [3] |
| --- | --- | --- | --- | --- | --- |
| CCOC(=O)c1ccccc1 | inactive | inactive | inactive |  |  |
| CN(C)C(=O)Oc1ccc[n+](C)c1 | inactive | inactive | inactive |  |  |
| C[N+]1(CC2COC(c3ccccc3)(c3ccccc3)O2)CCCCC1 (stereo not given) | inactive |  |  | -15.6% [at 15.8 µM] (inactive) | -9.22% [at 23.6 µM] (inactive) |
| CC(=O)N[C@H]1[C@H]([C@H](O)[C@H](O)CO)OC(C(=O)O)=C[C@@H]1N=C(N)N | inactive | inactive | inactive |  |  |
| O=C(O)Cc1csc(-c2ccc(Cl)cc2)n1 | inactive | inactive | inactive |  |  |
| CCCC(C)C(=O)OCC (stereo not given) | inactive | inactive | inactive |  |  |
| CCC1C(=O)OCC1Cc1cncn1C (stereo not given) | inactive | inactive | 11 µM (active) |  |  |
| COc1ccccc1OCC1CNC(=O)O1 (stereo not given) | inactive | inactive | inactive |  |  |
| CCC(C)(CCCC(C)C)OC(C)=O (stereo not given) | inactive | inactive | inactive |  |  |
| CC(C)(C#N)Nc1nc(Cl)nc(NC2CC2)n1 | 39.9 µM (active) | inactive | 20 µM (active) |  |  |
| CCNS(=O)(=O)c1ccc(C)cc1 | 41.1 µM (active) | inactive | inactive |  |  |
| CC1=NN(c2cccc(S(=O)(=O)O)c2)C(=O)C1 | 44.8 µM (active) | inactive | inactive |  |  |
| CN1CC(=O)N/C1=N/C(=O)Nc1cccc(Cl)c1 | 20.4 µM (active) | inactive | inactive |  |  |
| C=COCC1CCC(COC=C)CC1 (stereo not given) | inactive | inactive | inactive |  |  |
| CC(C)(C)OC(=O)c1cccc(N)c1 | 7.29 µM (active) | inactive | 16.3 µM (active) |  |  |
| CCC(=O)OCc1ccccc1 | inactive | inactive | inactive |  |  |
| CO[C@@]1(NC(=O)C(C(=O)O)c2ccc(O)cc2)C(=O)N2C(C(=O)O)=C(CSc3nnnn3C)CO[C@@H]21 (stereo not given in full) | inactive | inactive | inactive |  |  |
| O=C(O)CC(C(=O)O)S(=O)(=O)O (stereo not given) | 31.7 µM (active) | inactive | inactive |  |  |

| Compound | Potency [1] | Potency [2] | Potency [3] | activity change, negative = inhibition [2] | activity change, negative = inhibition [3] |
| --- | --- | --- | --- | --- | --- |
| CN1C(C)(C)CC(O)CC1(C)C | inactive | inactive | inactive |  |  |
| CCN(CC#N)c1cccc(C)c1 | 28.3 µM (active) | inactive | inactive |  |  |
| c1ccc(CCc2ccccc2)cc1 | inactive | inactive | inactive |  |  |
| C=C(C)C(=O)OCC1CCCO1 (stereo not given) | inactive | inactive | inactive |  |  |
| CC(CC=O)CC(C)(C)C (stereo not given) | inactive | inactive | inactive |  |  |
| CC(COc1ccccc1)NN (stereo not given) | inactive | inactive | inactive |  |  |
| C=CCOCC(O)CO (stereo not given) | inactive | inactive | inactive |  |  |
| Cc1ncc(COP(=O)(O)O)c(C=O)c1O | 17.4 µM (active) | inactive | inactive |  |  |
| OCCc1ccccn1 | inactive | inactive | inactive |  |  |
| C1CCC2(CCCCO2)OC1 | inactive | inactive | inactive |  |  |
| CCC(C(=O)NC(=O)NC(C)=O)c1ccccc1 (stereo not given) | inactive | inactive | inactive |  |  |
| COC(=O)Nc1ccc(Cl)c(Cl)c1 | 5.61 µM (active) | inactive | inactive |  |  |
| CCCCS(=O)(=O)N[C@@H](Cc1ccc(OCCCCC2CCNCC2)cc1)C(=O)O | inactive | inactive | inactive |  |  |
| O=C(O)CNC(=O)c1ccccc1 | inactive | inactive | inactive |  |  |
| CC(C)(C)c1ccc(-c2ccc(C(C)(C)C)cc2)cc1 | inactive | inactive | inactive |  |  |
| CC(C)(CCC(=O)O)C(=O)O | 28.6 µM (active) | inactive | inactive |  |  |
| CCCCCCCCCCCCCCC(=O)O | 35.7 µM (active) | inactive | inactive |  |  |
